Reference: the supplement of paper PMC12067093, “Discovery and optimisation of a covalent ligand for TRIM25 and its application to targeted protein ubiquitination” (Chemical Science, 2025)
Targets with the largest changes are over-represented here; the source holds about 21,000 in all.

Compound: CC1Cc2ccccc2N1C(=O)C1CCCN(C1)C(=O)CCl (mixture of isomers) [TRIM25 ligand 11 (diastereomer mixture)]
Test: probe-labelled cysteine peptide fold change vs DMSO (competition) (log2 fold change); higher = less target engagement (more negative = stronger competition)
Conditions: THP-1, incubation time: 4 h
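Further: competitive chemoproteomic profiling in live THP-1 cells with an iodoacetamide desthiobiotin (IA-DTB) probe, comparing probe-labelled peptide intensities in compound-treated cells against DMSO-treated controls.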

Chain of UniProt Q96SD1 (Q96SD1 whole entry, looked up): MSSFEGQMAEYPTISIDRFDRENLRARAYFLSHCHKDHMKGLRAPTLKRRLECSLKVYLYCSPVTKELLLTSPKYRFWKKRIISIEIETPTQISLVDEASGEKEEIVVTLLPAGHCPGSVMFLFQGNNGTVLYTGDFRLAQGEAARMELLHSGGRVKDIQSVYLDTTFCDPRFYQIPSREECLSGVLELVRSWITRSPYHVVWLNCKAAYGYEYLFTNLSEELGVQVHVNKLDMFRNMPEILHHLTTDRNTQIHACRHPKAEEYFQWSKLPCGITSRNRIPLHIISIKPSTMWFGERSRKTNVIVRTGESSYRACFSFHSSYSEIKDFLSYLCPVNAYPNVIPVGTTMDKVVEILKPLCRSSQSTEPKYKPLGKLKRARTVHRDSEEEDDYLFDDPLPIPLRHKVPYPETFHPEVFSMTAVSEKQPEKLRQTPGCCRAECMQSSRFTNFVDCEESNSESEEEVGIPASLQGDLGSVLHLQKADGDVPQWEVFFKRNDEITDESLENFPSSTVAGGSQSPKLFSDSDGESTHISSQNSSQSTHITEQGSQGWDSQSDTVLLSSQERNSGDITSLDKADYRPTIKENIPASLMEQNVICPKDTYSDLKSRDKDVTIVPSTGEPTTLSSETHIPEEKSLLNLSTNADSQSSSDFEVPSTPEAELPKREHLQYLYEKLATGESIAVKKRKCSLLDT
Chain of UniProt Q8TBM8 (Q8TBM8 whole entry, looked up): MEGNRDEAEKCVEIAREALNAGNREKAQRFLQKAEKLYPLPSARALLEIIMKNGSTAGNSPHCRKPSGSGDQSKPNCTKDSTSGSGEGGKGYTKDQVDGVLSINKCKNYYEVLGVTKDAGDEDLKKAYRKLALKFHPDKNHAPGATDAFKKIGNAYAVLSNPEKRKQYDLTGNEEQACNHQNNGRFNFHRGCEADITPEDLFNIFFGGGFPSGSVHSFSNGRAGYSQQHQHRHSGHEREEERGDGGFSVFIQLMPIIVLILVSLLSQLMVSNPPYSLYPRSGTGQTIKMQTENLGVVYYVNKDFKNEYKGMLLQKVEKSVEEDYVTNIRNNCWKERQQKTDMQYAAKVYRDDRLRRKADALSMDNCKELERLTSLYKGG
Chain of UniProt Q9Y5R6 (Q9Y5R6 whole entry): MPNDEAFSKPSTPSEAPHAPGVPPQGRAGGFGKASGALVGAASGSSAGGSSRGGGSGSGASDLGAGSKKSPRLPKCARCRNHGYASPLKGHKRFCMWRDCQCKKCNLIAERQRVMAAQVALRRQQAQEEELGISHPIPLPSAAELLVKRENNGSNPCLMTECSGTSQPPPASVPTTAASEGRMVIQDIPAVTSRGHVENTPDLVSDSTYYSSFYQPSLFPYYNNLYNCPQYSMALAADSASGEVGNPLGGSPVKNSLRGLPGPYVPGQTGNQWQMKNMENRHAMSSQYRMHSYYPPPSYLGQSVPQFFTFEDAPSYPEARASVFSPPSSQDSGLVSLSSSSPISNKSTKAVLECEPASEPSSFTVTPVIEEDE
Chain of UniProt O95639 (O95639 whole entry, looked up): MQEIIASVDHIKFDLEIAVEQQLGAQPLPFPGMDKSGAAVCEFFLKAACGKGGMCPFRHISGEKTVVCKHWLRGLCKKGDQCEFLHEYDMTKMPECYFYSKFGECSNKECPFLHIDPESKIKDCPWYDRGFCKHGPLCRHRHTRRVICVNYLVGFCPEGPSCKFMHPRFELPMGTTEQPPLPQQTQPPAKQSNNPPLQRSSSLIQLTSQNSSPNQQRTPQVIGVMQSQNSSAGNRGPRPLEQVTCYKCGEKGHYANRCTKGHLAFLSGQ
Chain of UniProt Q7L591 (Q7L591 whole entry, looked up): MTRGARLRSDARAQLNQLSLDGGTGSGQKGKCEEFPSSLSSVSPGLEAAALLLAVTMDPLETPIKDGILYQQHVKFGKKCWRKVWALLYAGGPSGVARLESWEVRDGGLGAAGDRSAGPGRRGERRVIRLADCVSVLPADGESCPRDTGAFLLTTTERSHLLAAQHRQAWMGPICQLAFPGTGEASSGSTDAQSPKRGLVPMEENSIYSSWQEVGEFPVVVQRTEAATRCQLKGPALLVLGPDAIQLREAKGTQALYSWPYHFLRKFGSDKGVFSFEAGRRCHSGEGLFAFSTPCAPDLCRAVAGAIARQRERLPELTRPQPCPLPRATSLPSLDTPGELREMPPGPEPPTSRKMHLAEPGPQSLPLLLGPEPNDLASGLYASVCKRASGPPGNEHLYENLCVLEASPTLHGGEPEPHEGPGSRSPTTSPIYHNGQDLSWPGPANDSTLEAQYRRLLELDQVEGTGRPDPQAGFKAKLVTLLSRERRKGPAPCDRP
Chain of UniProt Q9Y2S2 (Q9Y2S2 whole entry, looked up): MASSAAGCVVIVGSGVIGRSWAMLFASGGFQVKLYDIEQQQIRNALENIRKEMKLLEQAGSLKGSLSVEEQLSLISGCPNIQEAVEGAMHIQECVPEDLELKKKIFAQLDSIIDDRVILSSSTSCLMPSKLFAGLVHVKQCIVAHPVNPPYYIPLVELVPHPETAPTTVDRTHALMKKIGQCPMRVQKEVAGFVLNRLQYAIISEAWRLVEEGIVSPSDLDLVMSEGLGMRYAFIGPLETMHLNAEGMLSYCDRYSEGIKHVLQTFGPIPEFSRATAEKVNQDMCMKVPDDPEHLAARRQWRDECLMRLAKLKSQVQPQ
Chain of UniProt Q86TI2 (Q86TI2 whole entry, looked up): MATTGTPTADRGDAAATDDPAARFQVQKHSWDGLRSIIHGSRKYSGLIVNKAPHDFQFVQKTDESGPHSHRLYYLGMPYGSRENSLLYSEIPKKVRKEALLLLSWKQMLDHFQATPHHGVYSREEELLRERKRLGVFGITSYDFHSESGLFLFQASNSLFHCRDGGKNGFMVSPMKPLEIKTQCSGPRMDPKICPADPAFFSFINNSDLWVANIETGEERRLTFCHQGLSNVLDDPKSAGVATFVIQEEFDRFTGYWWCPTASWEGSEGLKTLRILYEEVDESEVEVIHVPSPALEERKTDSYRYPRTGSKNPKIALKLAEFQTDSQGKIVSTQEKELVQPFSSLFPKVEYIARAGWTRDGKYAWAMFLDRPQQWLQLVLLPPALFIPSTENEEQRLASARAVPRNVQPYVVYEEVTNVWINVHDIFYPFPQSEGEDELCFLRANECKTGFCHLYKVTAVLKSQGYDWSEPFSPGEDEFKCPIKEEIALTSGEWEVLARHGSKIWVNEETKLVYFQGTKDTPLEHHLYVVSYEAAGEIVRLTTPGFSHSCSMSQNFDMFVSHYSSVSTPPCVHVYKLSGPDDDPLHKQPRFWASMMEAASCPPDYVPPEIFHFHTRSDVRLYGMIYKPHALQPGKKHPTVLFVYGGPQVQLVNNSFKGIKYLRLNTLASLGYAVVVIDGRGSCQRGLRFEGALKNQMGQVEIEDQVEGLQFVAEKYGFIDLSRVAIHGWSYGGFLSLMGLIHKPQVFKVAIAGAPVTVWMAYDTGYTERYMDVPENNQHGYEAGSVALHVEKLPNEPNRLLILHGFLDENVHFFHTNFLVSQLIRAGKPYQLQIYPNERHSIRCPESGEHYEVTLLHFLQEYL
Chain of UniProt Q9BVJ7 (Q9BVJ7 whole entry, looked up): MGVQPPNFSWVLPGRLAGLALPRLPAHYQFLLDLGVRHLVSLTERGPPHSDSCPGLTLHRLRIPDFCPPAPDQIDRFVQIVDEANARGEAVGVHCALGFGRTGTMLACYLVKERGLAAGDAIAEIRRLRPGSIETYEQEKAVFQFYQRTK
Chain of UniProt Q5QP82 (Q5QP82 whole entry, looked up): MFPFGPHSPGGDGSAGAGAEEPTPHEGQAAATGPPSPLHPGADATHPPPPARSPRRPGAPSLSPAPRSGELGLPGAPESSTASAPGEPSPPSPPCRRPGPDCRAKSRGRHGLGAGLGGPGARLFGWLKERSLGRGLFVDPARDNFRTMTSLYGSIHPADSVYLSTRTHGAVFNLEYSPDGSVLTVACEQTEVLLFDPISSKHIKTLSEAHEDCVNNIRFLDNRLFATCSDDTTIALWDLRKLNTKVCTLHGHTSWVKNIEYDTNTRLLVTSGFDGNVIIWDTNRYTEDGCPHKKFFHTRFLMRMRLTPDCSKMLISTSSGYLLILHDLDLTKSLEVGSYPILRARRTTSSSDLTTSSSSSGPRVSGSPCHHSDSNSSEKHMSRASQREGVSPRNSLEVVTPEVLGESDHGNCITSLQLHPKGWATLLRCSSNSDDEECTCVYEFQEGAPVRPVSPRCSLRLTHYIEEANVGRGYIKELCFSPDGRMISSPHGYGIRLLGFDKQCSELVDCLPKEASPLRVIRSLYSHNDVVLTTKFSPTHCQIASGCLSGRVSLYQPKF
Chain of UniProt P31689 (P31689 whole entry, looked up): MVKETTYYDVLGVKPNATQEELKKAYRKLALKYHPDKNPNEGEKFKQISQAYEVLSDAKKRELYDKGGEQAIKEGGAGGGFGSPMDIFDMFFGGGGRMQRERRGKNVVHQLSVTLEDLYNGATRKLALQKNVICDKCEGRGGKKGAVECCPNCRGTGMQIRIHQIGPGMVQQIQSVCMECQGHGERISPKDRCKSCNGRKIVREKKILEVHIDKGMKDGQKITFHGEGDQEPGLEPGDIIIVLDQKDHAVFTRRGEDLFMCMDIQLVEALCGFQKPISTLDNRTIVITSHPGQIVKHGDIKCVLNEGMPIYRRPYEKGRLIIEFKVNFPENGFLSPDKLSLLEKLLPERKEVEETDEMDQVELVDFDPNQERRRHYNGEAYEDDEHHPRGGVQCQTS
Chain of UniProt Q15438 (Q15438 whole entry, looked up): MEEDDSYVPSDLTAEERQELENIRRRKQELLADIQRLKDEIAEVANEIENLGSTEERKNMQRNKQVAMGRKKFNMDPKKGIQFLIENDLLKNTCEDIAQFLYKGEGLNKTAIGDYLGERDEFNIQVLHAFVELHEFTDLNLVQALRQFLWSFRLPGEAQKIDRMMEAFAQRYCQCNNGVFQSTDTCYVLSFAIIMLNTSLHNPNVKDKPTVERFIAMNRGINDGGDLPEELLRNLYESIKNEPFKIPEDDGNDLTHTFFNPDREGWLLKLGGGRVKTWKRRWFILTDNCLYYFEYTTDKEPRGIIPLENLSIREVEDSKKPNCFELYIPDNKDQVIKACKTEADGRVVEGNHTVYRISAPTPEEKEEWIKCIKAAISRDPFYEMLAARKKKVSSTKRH

Target | probe-labelled cysteine peptide fold change (10 µM) | probe-labelled cysteine peptide fold change (50 µM)
CYTH1_Q15438_323_EVEDSKKPNCFELYIPDNK (UniProt Q15438) | -0.213 | -0.14
DNM2_P50570-3_427_CVDLVVSELATVIK (UniProt P50570) | -0.0402 | 0.0756
DNAJB14_Q8TBM8_77_KPSGSGDQSKPNCTK (UniProt Q8TBM8) | -0.262 | -0.569
CUL4B_Q13620_248_YNLEELYQAVENLCSYK (UniProt Q13620) | 0.033 | 0.163
CTSH_P09668_272_TGIYSSTSCHK (UniProt P09668) | 0.223 | -0.279
DOP1B_Q9Y3R5_70_LAQCLHPALPSGVHLK (UniProt Q9Y3R5) | 0.262 | 0.136
DDX56_Q9NY93_185_SLLCHLPR (UniProt Q9NY93) | 0.556 | 0.332
CUL2_Q13617_103_GADYMDCLYR (UniProt Q13617) | 0.191 | 0.129
DPYSL2_Q16555_133_SCCDYSLHVDISEWHK (UniProt Q16555) | 0.131 | -0.000105
DUSP3_P51452_171_EIGPNDGFLAQLCQLNDR (UniProt P51452) | -0.408 | -0.0736
DUSP23_Q9BVJ7_95_GEAVGVHCALGFGR (UniProt Q9BVJ7) | -0.00709 | 0.14
DDX42_Q86XP3_382_ALQEGAEIVVCTPGR (UniProt Q86XP3) | 0.0737 | 0.0996
CRYBG1_Q9Y4K1_1404_ISSVQPICLDSFTGPR (UniProt Q9Y4K1) | 0.199 | -0.0158
CORO7_P57737_75_VAHLGCHSDLVTDLDFSPFDDFLLATGSADR (UniProt P57737) | 0.031 | 0.0305
DPP8_Q6V1X1_611_LSSPEDDPTCK (UniProt Q6V1X1) | 0.0995 | 0.0507
CUL4B_Q13620_297_CWQNHCR (UniProt Q13620) | 0.0567 | 0.295
DLEC1_Q9Y238_256_LEDSCR (UniProt Q9Y238) | 0.892 | 0.979
DCAF10_Q5QP82_213_TLSEAHEDCVNNIR (UniProt Q5QP82) | 0.0726 | -0.0884
DMRT1_Q9Y5R6_105_CNLIAER (UniProt Q9Y5R6) | 1.19 | 0.0204

Target | probe-labelled cysteine peptide fold change (10 µM) | probe-labelled cysteine peptide fold change (50 µM)
CPSF4_O95639_162_RVICVNYLVGFCPEGPSCK (UniProt O95639) | -0.292 | 0.0715
DPP9_Q86TI2_184_TQCSGPR (UniProt Q86TI2) | -0.111 | -0.073
DDX42_Q86XP3_339+346_ELCQQIHAECK (UniProt Q86XP3) | -0.0625 | -0.045
DNAJA1_P31689_271_RGEDLFMCMDIQLVEALCGFQK (UniProt P31689) | -0.021 | 0.281
CRIP2_P52943_150_DWHRPCLR (UniProt P52943) | 0.642 | -0.0653
DSN1_Q9H410_191_CFEDSNGK (UniProt Q9H410) | 0.115 | 0.0971
DCLRE1C_Q96SD1_34_AYFLSHCHK (UniProt Q96SD1) | 0.0604 | -0.0702
DNM1L_O00429_300_LLMHHIRDCLPELK (UniProt O00429) | -0.355 | -0.178
CRYBG1_Q9Y4K1_581+609_EVQLPTCHSNEPEVVSVASCAPPQEEVLGNEHSHCTAELAAK (UniProt Q9Y4K1) | 0.00451 | -0.813
DOK3_Q7L591_323_LPELTRPQPCPLPR (UniProt Q7L591) | 0.463 | -0.185
DNAJC10_Q8IXB1_161_EFDAAVNSGELWFVNFYSPGCSHCHDLAPTWR (UniProt Q8IXB1) | 0.476 | -0.235
DHX30_Q7L2E3_286_LSTLTLLWPCPMTFVAK (UniProt Q7L2E3) | -0.558 | -0.944
DECR2_Q9NUI1_53_HGCHTVIASR (UniProt Q9NUI1) | 0.317 | 0.574
DIAPH2_O60879_484_LDIDLTHLIDSCVNK (UniProt O60879) | 0.0266 | 0.095
CORO7_P57737_691_IVWVCDGR (UniProt P57737) | 0.154 | 0.334
DDX3X_O00571_128_WCDKSDEDDWSK (UniProt O00571) | -0.422 | -0.388
DIDO1_Q9BTC0_455_CGAQAGIK (UniProt Q9BTC0) | -0.117 | -0.185
CRYL1_Q9Y2S2_141_QCIVAHPVNPPYYIPLVELVPHPETAPTTVDR (UniProt Q9Y2S2) | 0.0328 | -0.0222
